# Test results taken from PubChem BioAssay (EPA / NIEHS).
# Active and inactive are the calls of the source. Rule for the calls: active = hit-call score of the fitted dose curve at least 0.9, where 1 is the maximum; inactive = score below 0.9.
# Read-out: Transforming Growth Factor (TGFA), TGFA (gene 7039)
# Experiment: LTEA_HepaRG_TGFA: Life Technologies and Expression Analysis (LTEA) Assay for Transforming Growth Factor (TGFA) using HepaRG (AID 2283532)
# Conditions: mRNA level, 48 h; actives raise or lower the signal
# Procedure: LTEA_HepaRG is a cell based, multiplexed-readout assay that uses HepaRG, a human liver cell line, with measurements taken at 48 hours after chemical dosing on a 96-well plate.LTEA_HepaRG_TGFA is one of 102 assay component(s) measured in the LTEA HepaRG cell culture assay. It is a marker of Cell proliferation, survival, death.Data from the assay component LTEA_HepaRG_TGFA was analyzed into 1 endpoint. This assay endpoint, LTEA_HepaRG_TGFA, was analyzed with bidirectional fitting relative to DMSO as the negative control and baseline of activity. Using a type of inducible reporter, measures of mRNA induction for gain or loss-of-signal activity can be used to understand regulation of transcription factor activity. To generalize the intended target to other relatable targets, this assay endpoint is annotated to the growth factor intended target family, where the subfamily is EGF-like domain.
# A total of 1060 chemcials from the ToxCast library were tested in eight-point concentration-response experiments. Cell culture and cytotoxicity assays were conducted at Thermo Fisher Scientific's Custom Services facility (Madison, WI). A single lot of human HepaRG cells (Thermo Fisher Scientific, Frederick, MD) was used for the cell culture experiments. 96-well format collagen type I coated plates of human HepaRG cells were prepared using established methods. Briefly, cryopreserved HepaRG cells were thawed, plated at a density of approximately 100,000 cells/well in HepaRG Thaw, Plate, and General Purpose media (HPRG770, Thermo Fisher Scientific), and incubated for 48 hours. 0.5% DMSO was selected as vehicle control to balance the requisite need of DMSO in HepaRG cultures to maintain differentiation (for example, baseline metabolism, proportions of hepatocytes vs. cholangiocytes), while enabling further hepatic receptor pathway activation (for example, PXR and CAR) in response to chemical exposure. 48 hours after plating, the culture medium was replaced with HepaRG Serum-Free Incudtion Media. Cells were exposed to each test chemical in duplicate and maintained in CO2 incubators for another 48 hours. Chemical plates were thawed to room temperature and 200x concentrations of treatment groups were prepared. 8-point conentration-reponse curves were made with the highest exposure at 100 uM, followed by half-log dilutions, all in 0.5% DMSO. Each test plate contained variouse controls, induction positive controls (1mM phenobarbital), cytotoxicity positive controls ([…] aflatoxin B1), vehicle controls (0.5% DMSO), and total lysis controls (0.5% DMSO). Cell morphology images were taken using an Essen IncuCyte FLR automated microscope, with six 96-well plates imaged in about 24 minutes. Images were captured and exported and JPEG files. Spent culture media was transfered to black-well plates for the LDH assay, and remaining media was sorted at -80 C for later use. Cells were treated with RLT buffer and frozen until shipped for gene expression analysis. Total RNA was isolated from the cell suspension in 75 uL of Buffer RLT (Qiagen, Germantown, MD 20874) by Quintiles/Expression Analysis (Durham, NC) using a custom isolation procedure. Total RNA from each plate well was transferred to a preamplification plate. Fluidigm's 96.96 Dynamic ArrayTM (Fluidigm, Amsterdam, the Netherlands) technology was used for gene expression analyses by quantitative reverse transcription polymerase chain reaction (qRT-PCR, performed by Quintiles/Expression Analysis, Durham, NC)89. Standard TaqManTM Assays (Applied Biosystems/ThermoFisher Scientific, Foster City, CA) were used to assess the expression of 93 genes selected based on their selectivity and sensitivity to important hepatic receptors known to be modulated by environmental chemicals; importance in human hepatocyte functionality; and hepatotoxicity. […]
Structure (SMILES),outcome,AC50
Nc1ccc(-c2ccc(N)cc2)cc1,inactive,
CCC(C)(CC)c1cc(NC(=O)c2c(OC)cccc2OC)on1,inactive,
CC(C)C(=O)OCC(C)(C)C(OC(=O)C(C)C)C(C)C (stereo not given),inactive,
O=C(O)C(F)(F)C(F)(F)C(F)(F)C(F)(F)C(F)(F)C(F)(F)C(F)(F)C(F)(F)C(F)(F)F,,23.4 µM (active)
CCSC(=O)N(CC)C1CCCCC1,inactive,
Cc1ccccc1O,inactive,
O=NN(c1ccccc1)c1ccccc1,inactive,
C[C@]12CCC(=O)C=C1CC[C@@H]1[C@@H]2CC[C@]2(C)C(=O)CC[C@@H]12,,50 µM (active)
Clc1ccc(Cl)cc1,inactive,
CCC(=O)O[C@H]1CC[C@H]2[C@@H]3CCC4=CC(=O)CC[C@]4(C)[C@H]3CC[C@]12C,inactive,
Oc1ccc(C(c2ccc(O)cc2)(C(F)(F)F)C(F)(F)F)cc1,,82.4 µM (active)
CCC(C)(c1ccc(O)cc1)c1ccc(O)cc1,inactive,
CCOP(=S)(OCC)SCSC(C)(C)C,inactive,
ClC1=C(Cl)[C@]2(Cl)[C@@H]3[C@@H]4C[C@@H]([C@H]5O[C@@H]45)[C@@H]3[C@@]1(Cl)C2(Cl)Cl,inactive,
CC(C)(c1ccccc1)c1ccc(O)cc1,inactive,
Clc1ccc(C(c2ccccc2Cl)C(Cl)(Cl)Cl)cc1 (stereo not given),inactive,
O=C(O)C(F)(F)C(F)(F)C(F)(F)C(F)(F)C(F)(F)F,inactive,
CCOC(=O)C(O)(c1ccc(Cl)cc1)c1ccc(Cl)cc1,inactive,
COS(=O)(=O)OC,inactive,
C1CC2OC2CC1C1CO1 (stereo not given),inactive,

Structure (SMILES),outcome,AC50
CCCCCCCCCC[N+](C)(C)CCCCCCCCCC,inactive,
O=C(NC(=O)c1c(F)cccc1F)Nc1cc(Cl)c(OC(F)(F)C(F)F)c(Cl)c1,inactive,
NS(=O)(=O)C(F)(F)C(F)(F)C(F)(F)C(F)(F)C(F)(F)C(F)(F)C(F)(F)C(F)(F)F,,12 µM (active)
C=CC(N)=O,inactive,
C=CC(=O)NCNC(=O)C=C,inactive,
Oc1ccc(Cl)cc1Cl,inactive,
CN(C)c1nc(=O)n(C2CCCCC2)c(=O)n1C,inactive,
Cc1cccc([N+](=O)[O-])c1,inactive,
c1cc2ccc3cccc4ccc(c1)c2c34,inactive,
O=C(O)C(F)(F)C(F)(F)C(F)(F)C(F)(F)C(F)(F)C(F)(F)C(F)(F)C(F)(F)F,,67.1 µM (active)
Cc1cc(O)ccc1Cl,inactive,
O=C(N[C@H]1CN2CCC1CC2)c1cc2ccoc2cn1,inactive,
N#Cc1ccc(N(CC(N)=O)CC(F)(F)F)cc1C(F)(F)F,inactive,
Cc1ccccc1CO[C@@H]1C[C@@]2(C(C)C)CC[C@]1(C)O2,inactive,
Cc1ccc(O)c(C)c1,inactive,
CCC(C)c1cc([N+](=O)[O-])cc([N+](=O)[O-])c1O (stereo not given),,4.14 µM (active)
CCNc1nc(NC(C)C)nc(SC)n1,inactive,
CN(C)CCO,inactive,
O=S(=O)(O)C(F)(F)C(F)(F)C(F)(F)C(F)(F)C(F)(F)C(F)(F)F,inactive,
O=S(=O)(O)C(F)(F)C(F)(F)C(F)(F)C(F)(F)F,inactive,
